A selection: hits, their analogues and other compounds. The true share with any hit is near 2.8%.
SNCA viab count = counter-screen for SNCA expression inhibitors: cell viability. HEK-293-SNCA-luc viability, GF-AFC fluorescence, 24 h. Potency, µM (series often up to 57.1 µM), for the others: at the highest dose activity change, negative = cytotoxicity, usual class: cytotoxic. 150,000 tested, 0.12% active;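 further: potency means the concentration at half of the fitted maximal effect; 0% = DMSO-treated cells and -100% = medium-only wells without cells; nearly all actives have a fitted effect of over 30% in size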
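Cytotoxicity counterscreen: after 24 h compound treatment of genome-edited SNCA-luciferase HEK-293 cells, live-cell protease substrate GF-AFC read by fluorescence after 30 min; activity scaled between DMSO (0%) and medium-only (-100%), curves Hill-fitted.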
KDM5B inh = inhibitors of human KDM5B histone demethylase. Q9UGL1. KDM5B demethylase, FDH-coupled NADH fluorescence (FDH is formaldehyde dehydrogenase). Potency, µM (highest dose often 57.7 µM), actives largely listed as inhibitors. 220,000 tested, 2.6% active; further: potency means the concentration at half of the fitted maximal effect; 0% is about no effect; nearly all actives have a fitted effect of over 70% in size
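Inhibition is measured as reduced NADH fluorescence generation from FDH coupling to formaldehyde release. Truncated KDM5BΔAP at 200 nM final acts on H3K4me3 peptide (12.5 µM in substrate mix) in pH 7.5 HEPES buffer with Tween-20, 30 min, room temperature.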
IP6K1 inh = inhibitors of human IP6K1; activity change, % (series mostly up to about 58 µM); AID 1645851; IP6K1 kinase, ADP-Glo luminescence, 2 h; active compounds read low; 140,000 tested, 0.81% active; Q92551; in the data active means activity change below about -25%; further: on the % scale 0 is the no-effect control and ±100 the full control effect
Target sequence (Q92551 whole entry, looked up): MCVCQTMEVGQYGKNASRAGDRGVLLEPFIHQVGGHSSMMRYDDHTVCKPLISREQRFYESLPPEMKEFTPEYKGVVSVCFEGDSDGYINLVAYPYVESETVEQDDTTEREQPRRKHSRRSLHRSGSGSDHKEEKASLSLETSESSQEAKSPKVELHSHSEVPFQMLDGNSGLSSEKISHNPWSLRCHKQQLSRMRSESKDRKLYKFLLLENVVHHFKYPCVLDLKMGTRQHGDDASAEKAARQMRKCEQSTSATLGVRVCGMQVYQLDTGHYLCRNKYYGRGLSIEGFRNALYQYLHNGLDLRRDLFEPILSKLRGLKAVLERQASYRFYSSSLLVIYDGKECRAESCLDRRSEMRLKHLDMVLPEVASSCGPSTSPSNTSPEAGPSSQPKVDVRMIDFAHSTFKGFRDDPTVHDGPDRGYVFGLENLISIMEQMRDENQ
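ADP-Glo luminescence measures ADP made by human IP6K1 during a 2 h RT reaction with ATP/IP6 (mix at 1.3 mM/130 uM); top library doses 57.5 and 19.1 uM final.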
SNCA expr inh = inhibitors of alpha-synuclein (SNCA) gene expression; HEK-293 SNCA-luciferase knock-in, luminescence, 24 h; Potency, µM (top dose mostly 57.2 µM), for inactives: at the highest dose activity change, negative = inhibition, hits mostly inhibitors; 140,000 tested, 0.17% active; AID 1671194;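 further: potency means the concentration at half of the fitted maximal effect; plate controls were DMSO cells for no effect and cell-free wells for full effect; nearly all actives have a fitted effect of over 45% in size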
Starred values were filed as active, the others as inactive; i = inactive; ? = inconclusive; nt = not tested or not shown; [ ] = remark or other dose. Unless noted, the call rests on the fitted dose curve; in most records, active means well fitted curve in the direction sought with a large enough effect; inconclusive means small, poorly fitted or top-dose-only effect, or another doubt; inactive means no such curve, though single readings can be large; an effect the other way counts as inactive or inconclusive.

SMILES	SNCA viab count	KDM5B inh	IP6K1 inh	SNCA expr inh
Cc1ccc(Nc2ccnc(N3CCCC3C(=O)N3CCC(c4ccccc4)CC3)n2)cc1 (stereo not drawn)	0%[12.5 µM]	nt	7	?
CCN(CC)c1ccc(/C=N/NS(=O)(=O)c2ccccc2)cc1	nt	i	nt	nt
O=C(CCNc1c(-c2cccc(F)c2)nc2cnccn12)NCc1ccccc1F	?	28µM*	4	-3%
COc1ccccc1N1CCN(C(=O)CCNS(=O)(=O)c2ccc3[nH]c(=O)ccc3c2)CC1	nt	i	nt	nt
CN(C)C[C@@H]1CN(c2ncccn2)C[C@H]1NC(=O)COc1ccc(Cl)cc1	-14%	28µM*	5	0%
Cc1ccc(-c2cccc(COc3cnc4c(ccn4CC(=O)O)c3)c2)cc1	2%[87.6 µM]	35µM*	-13	-1%[87.6 µM]
CCCNC(=O)c1ccc(OCc2nnc(C(=O)Nc3ccccc3F)s2)cc1	nt	i	nt	nt
COc1ccc(-c2cc(C(=O)NC3CC3)c3c(C4CCCN4)nn(C)c3n2)cc1 (stereo not drawn)	2%	?	1	-5%
CC1(C(=O)NCc2ccncc2)CN(Cc2ccccc2)Cc2ccc(N3CCOCC3)nc21 (stereo not drawn)	-2%	?	16	-12%
CN(C)CCNC(=O)c1cc(-c2ccccc2F)cc2c1OCCN2Cc1cccnc1	?	35µM*	-20	?
CC1(CCCCN2CCOCC2)COc2ccc(C(=O)Nc3ccc4[nH]ccc4c3)cc2N1 (stereo not drawn)	1%	i	2	?
COc1ccccc1-c1cc(C(=O)NCc2ccc(C(F)(F)F)cc2)c2cnn(C)c2n1	nt	nt	0	nt
O=C(NCc1cccnc1)c1nc(-c2ccc(F)cc2)c2cnccn12	-7%	28µM*	0	7%
COc1ccc(C2=NOC3(CCN([S+](=O)([O-])c4cccc(OC)c4)C3)C2)cc1 (stereo not drawn)	-28%	i	4	?
CNC(=O)CCn1ncc2cc(OCc3ccccc3-c3cccc(C)c3)ccc21	?	35µM*	16	1%[87.6 µM]
Cc1ccccc1-c1[nH]nc2ncc(-c3ccnn3C)nc12	5%[87.6 µM]	35µM*	4	-2%[87.6 µM]
O=C1C(c2c(O)[nH]c3ccccc23)=Nc2ccccc21	-11%[23.9 µM]	nt	-16	-23%
Cc1ccc(N/C=C/C(=O)c2cccc(Cl)c2)cc1	nt	i	nt	nt
COc1cccc(C(=O)N2CCCC3(C2)Nc2cccnc2NC3=NCc2ccccc2)c1 (stereo not drawn)	-5%	28µM*	-3	10%
Cc1cccc(Nc2nc3c(c(=O)[nH]c(=O)n3C)n2CC(=O)O)c1C	nt	i	nt	nt
Cc1ccc(CNC(=O)c2ccc(-c3nnc4ccc(NC(=O)C5CCC5)cn34)cc2)cc1	-3%	?	6	1%
COc1ccc(C(=O)N2CCN(c3nnc4cccc(C)n34)CC2)cc1F	-1%	28µM*	14	4%
O=C(NC1CCCC1)C1CCCN(c2nccc(Nc3ccccc3F)n2)C1 (stereo not drawn)	-11%[12.5 µM]	nt	8	-26%
CC(=O)Nc1ccc(S(=O)(=O)N[C@H]2CO[C@H]3[C@@H]2OC[C@@H]3Nc2nccc(-c3ccco3)n2)cc1	-19%	22µM*	17	-20%
CC(C)(C)NS(=O)(=O)c1ccccc1-c1nc(N)nc2c1CCC2	8%	22µM*	3	6%
SMILES	SNCA viab count	KDM5B inh	IP6K1 inh	SNCA expr inh
Cc1ncsc1CCNC(=O)c1ccc2nc(-c3ccccc3)cn2c1	-1%	25µM*	10	118%
COc1ccc(Nc2ncc(-c3cnn(C)c3)c3c2OCC3)cc1	2%[87.6 µM]	35µM*	-18	80%[87.6 µM]
COCCCNC(=O)Cc1csc2nc(C)c(-c3cc(C)n(-c4ccccc4F)n3)c(=O)n12	7%	28µM*	6	19%
O=C(c1cccc(F)c1)N1CCCC(Cc2noc(-c3ccccc3)n2)C1 (stereo not drawn)	3.5µM*	i	6	?
O=C(c1ccc(-c2ccco2)cc1)N1CCOC(c2ccccc2)C1 (stereo not drawn)	6%	28µM*	7	16%
CN1Cc2ccc(N3CCOCC3)nc2C(C)(C(=O)NCCCn2ccnc2)C1 (stereo not drawn)	6%[87.6 µM]	32µM*	3	7%[87.6 µM]
O=C(c1ccc(Cl)cc1)N1CC2(CCN(Cc3ccncc3)C2)OCc2ccccc21 (stereo not drawn)	-9%	40µM*	-9	-4%
COc1ncccc1-c1nc(-c2c(C)noc2C)cc2cc(C(C)C)oc12	-7%[87.6 µM]	32µM*	-9	31%[87.6 µM]
CN1Cc2ccc(NCc3ccccc3)nc2C(C)(C(=O)NCCOc2ccccc2)C1 (stereo not drawn)	?	32µM*	2	43%[87.6 µM]
O=C(Nc1cccc(F)c1)N1Cc2[nH]cnc2C[C@H]1c1nc(-c2ccccc2)no1	-26%[87.6 µM]	28µM*	-1	79%[87.6 µM]
CCCC1Cc2c(sc3nc(SCC(=O)c4ccccc4)nc(N)c23)CO1 (stereo not drawn)	nt	i	nt	nt
COc1ccccc1-c1ccnc(N[C@H]2CO[C@H]3[C@@H]2OC[C@@H]3NC(=O)c2ccc(C)cc2)n1	-3%	?	0	5%
CC(C)S(=O)(=O)c1oc(-c2ccc(F)cc2)nc1S(=O)(=O)c1ccccc1	2.5µM*	?	-2	?
Cc1nn(-c2ccccc2)c2c1C(C(C)C)N(C1CCN(C(=O)c3ccc(F)cc3)CC1)C2=O (stereo not drawn)	nt	nt	11	nt
Cc1cccc(NC(=O)CCl)c1C	nt	i	nt	nt
CC(C)(C)OC(=O)COc1ccc2c(-c3cc4ccccc4oc3=O)cc(=O)oc2c1	nt	i	nt	nt
COC(=O)COc1cccn2c(=O)c(-c3cc(C)n(-c4ccc(Cl)c(Cl)c4)n3)c(C)nc12	6%	28µM*	3	7%
CC(=O)Nc1ccc(NC(=O)C(C)Cl)cc1 (stereo not drawn)	nt	i	nt	nt
C=CCCC(CN1CCCOCC1)Oc1cc(C#N)ccn1 (stereo not drawn)	1%	28µM*	-8	-23%
CN1Cc2cccn2CC1CNC(=O)Nc1ccccc1 (stereo not drawn)	7%	i	13	9%
CCOC(=O)c1c(S(=O)(=O)N2CCCC2)nn(CC)c1C	nt	i	nt	nt
CN(C)S(=O)(=O)c1cccc(C(=O)/C=C/c2cc(-c3cccs3)cs2)c1	nt	i	nt	nt
c1cncc(-c2nc3ncccc3[nH]2)c1	10%[87.6 µM]	35µM*	5	-2%[87.6 µM]
O=C1CC2(CCN(C(=O)c3cnn4ccccc34)CC2)CN1Cc1ccccc1	-4%	20µM*	5	-19%
O=C(O)c1ccc2c(c1)n(Cc1ccc(F)cc1)c(=O)c1ccnn12	13%	20µM*	-4	33%
O=C(NCc1cccnc1)c1ccc2c(c1)n(Cc1ccccc1)c(=O)c1ccnn12	-18%	28µM*	35	21%
CC1(C(=O)NC2CCOCC2)CCCc2cnc(NCc3ccccc3)nc21 (stereo not drawn)	-7%[87.6 µM]	40µM*	8	-26%[87.6 µM]
CN1CCOc2c(C(=O)NCC[S+](C)(=O)[O-])cc(-c3ccccc3)cc21	-3%[87.6 µM]	32µM*	-16	-8%[87.6 µM]

Screens: PubChem, National Center for Advancing Translational Sciences (NCATS)
